Assay results reported in PubChem BioAssay (EPA / NIEHS).
Results filed as inconclusive are left out. Active and inactive are the calls of the source. How the source made its calls, unless noted: active means hit-call score of the fitted dose curve at least 0.9, where 1 is the maximum; inconclusive means response in the unintended direction; inactive means score below 0.9.

Legend:
[1] = read-out: X-box binding protein 1 (XBP1), XBP1 (gene 7494); test: LTEA_HepaRG_XBP1: Life Technologies and Expression Analysis (LTEA) Assay for X-box binding protein 1 (XBP1) using HepaRG (AID 2283540; active means hit-call score of the fitted dose curve at least 0.9, where 1 is the maximum; inactive means score below 0.9); conditions: mRNA level, 48 h; actives raise or lower the signal
Outline: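 XBP1 transcript by qRT-PCR (housekeeping-normalized: ACTB, GAPDH, POLR2A) after 48 h chemical treatment of HepaRG cells, 8-point half-log series topping at 100 uM, vehicle 0.5% DMSO. Gain and loss of signal fitted relative to DMSO.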

[2] = LTEA_HepaRG_LDH_cytotoxicity: Cytotoxicity Assessment in the Life Technologies and Expression Analysis (LTEA) Assay (AID 2283563)
Outline: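 LDH release into culture medium read after 48 h chemical treatment of HepaRG cells. Duplicate wells, eight-point half-log series topping at 100 uM, 0.5% DMSO vehicle and baseline.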

[3] = molecular target: Cellular tumor antigen p53 (Homo sapiens) (UniProt P04637); test: TOX21_p53_BLA_p2_ratio: Tox21 HCT-116 p53 Agonism Beta-lactamase Assay, Ratio, Phase 2 (AID 2283592)
Outline: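 Gain-of-signal p53 agonism was scored from the beta-lactamase FRET ratio (460/530 nm, 405 nm excitation) in HCT116 cells treated 16 h at 37C, 5% CO2, with DMSO serving as negative control and baseline.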

[4] = molecular target: Cellular tumor antigen p53 (Homo sapiens) (UniProt P04637); test: TOX21_p53_BLA_p3_ratio: Tox21 HCT-116 p53 Agonism Beta-lactamase Assay, Ratio, Phase 3 (AID 2283596)
Outline: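 HCT116 p53-bla cells (4000/well) given compound in DMSO (217-fold dilution) after 5 h, incubated 16 h at 37C. CCF4-AM substrate 2 h at room temperature; 460/530 nm emission ratio, gain fitted against DMSO.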

[5] = TOX21_p53_BLA_p5_viability: Viability Assessment in the Tox21 HCT-116 p53 Agonism Beta-lactamase Assay, Phase 5 (AID 2283600)
Outline: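 After the 460/530 nm beta-lactamase measurement, the wells received an ATP-detection luciferase reagent; signal was read 30 min later at RT. Compound treatment lasted 16 h on cells pre-incubated 5 h post-seeding.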

[6] = molecular target: Cellular tumor antigen p53 (Homo sapiens) (UniProt P04637); test: TOX21_p53_BLA_p4_ratio: Tox21 HCT-116 p53 Agonism Beta-lactamase Assay, Ratio, Phase 4 (AID 2283601)
Outline: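 HCT-116 p53 beta-lactamase reporter cells (4000/well) preincubated 5 h, then compound (217-fold dilution of DMSO stock) for 16 h at 37C. CCF4-AM substrate added 2 h at room temperature; 460/530 nm emission ratio fitted upward versus DMSO.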

[7] = Tanguay_ZF_120hpf_MORT_legacy: (Legacy) Oregon State University Tanguay Lab 120 Hour Post-fertilization zebrafish Assay for Mortality (AID 2283633)
Outline: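 Static waterborne exposure from 6 to 120 hpf at 28C of single dechorionated wild-type (5D) embryos per well, 0.64% DMSO final. Death recorded present/absent by brightfield at 24 and 120 hpf.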

[8] = Tanguay_ZF_120hpf_YSE_legacy: (Legacy) Oregon State University Tanguay Lab 120 Hour Post-fertilization zebrafish Assay for Yolk Sac Edema (AID 2283634)
Outline: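 Presence or absence of yolk sac edema was recorded at 120 hpf in surviving larvae. These were wild-type Tropical 5D embryos, chorion removed at 4 hpf, held in static exposure at 28C from 6 hpf with 0.64% DMSO vehicle.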

[9] = Tanguay_ZF_120hpf_AXIS_legacy: (Legacy) Oregon State University Tanguay Lab 120 Hour Post-fertilization zebrafish Assay for Body Axis Malformation (AID 2283635)
Outline: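 Binary scoring of axis defects at 120 hpf under brightfield, fitted positive versus DMSO. Tropical 5D embryos, chorion removed by pronase at 4 hpf, were singly exposed in sealed, dark plates at 28C from 6 hpf; DMSO 0.64% final.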

[10] = Tanguay_ZF_120hpf_EYE_legacy: (Legacy) Oregon State University Tanguay Lab 120 Hour Post-fertilization zebrafish Assay for Eye Malformation (AID 2283636);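 further: binary presence or absence of eye malformation scored by brightfield in 120 hpf larvae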
Outline: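 Dechorionated Tropical 5D zebrafish embryos, one per well from 6 hpf, static exposure to 120 hpf at 28C, 0.64% DMSO. Eye malformation scored present/absent by brightfield; dead embryos not scored.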

[11] = Tanguay_ZF_120hpf_SNOU_legacy: (Legacy) Oregon State University Tanguay Lab 120 Hour Post-fertilization zebrafish Assay for Snout Malformation (AID 2283637)
Outline: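 Dechorionated tropical 5D wild-type zebrafish embryos exposed statically from 6 to 120 hpf at 28C, one per well, in 0.64% DMSO. Snout malformation scored as present/absent by brightfield at 120 hpf; dead embryos not scored.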

[12] = Tanguay_ZF_120hpf_OTIC_legacy: (Legacy) Oregon State University Tanguay Lab 120 Hour Post-fertilization zebrafish Assay for Otic Vesicle Malformation (AID 2283639)
Outline: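 Tropical 5D wild-type zebrafish embryos were exposed statically in sealed, foil-covered plates at 28C until 120 hpf, with 0.64% (vol/vol) DMSO final. Otic vesicle malformation was scored present/absent by brightfield microscopy, with DMSO as baseline.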

[13] = Tanguay_ZF_120hpf_PE_legacy: (Legacy) Oregon State University Tanguay Lab 120 Hour Post-fertilization zebrafish Assay for Pericardial Edema (AID 2283640)
Outline: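 Scoring was binary, by brightfield microscopy at 120 hpf, and skipped where mortality occurred. Wild-type embryos were kept under sealed, foil-covered static exposure at 28C in 0.64% (vol/vol) DMSO.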

[14] = Tanguay_ZF_120hpf_BRAI_legacy: (Legacy) Oregon State University Tanguay Lab 120 Hour Post-fertilization zebrafish Assay for Brain Malformation (AID 2283641)
Outline: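 Binary brightfield scoring of brain malformation at 120 hpf in Tropical 5D larvae held under static exposure at 28C (0.64% v/v DMSO), non-mortality endpoints skipped if dead. Positive control: 5uM trimethyltin chloride; fit versus DMSO.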

[15] = TOX21_p53_BLA_p2_viability: Viability Assessment in the Tox21 HCT-116 p53 Agonism Beta-lactamase Assay, Phase 2 (AID 2283591);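 further: compound exposure lasted 16 h at 37 °C; actives lower the ATP signal meaning cytotoxicity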
Outline: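 HCT116 p53-bla cells, 4000/well, dosed after 5 h plating (217-fold dilution of DMSO stocks) and incubated 16 h at 37C. Viability taken as cellular ATP by CellTiter-Glo luminescence after 30 min RT; signal loss marks cytotoxicity.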

[16] = TOX21_p53_BLA_p3_viability: Viability Assessment in the Tox21 HCT-116 p53 Agonism Beta-lactamase Assay, Phase 3 (AID 2283593);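 further: cells exposed to compound for 16 h before reading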
Outline: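 HCT116 cells, 4000/well, dosed 5 h after plating by pin transfer (217-fold dilution from DMSO stock) and incubated 16 h at 37C, 5% CO2. Viability read as ATP luminescence with CellTiter-Glo after 30 min at room temperature.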

[17] = TOX21_p53_BLA_p4_viability: Viability Assessment in the Tox21 HCT-116 p53 Agonism Beta-lactamase Assay, Phase 4 (AID 2283597);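 further: hits lower the luminescence signal meaning cytotoxicity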
Outline: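 Following a 16 h exposure at 37C, the treated HCT116 wells were first read for the FRET ratio. They were then lysed with CellTiter-Glo, and ATP luminescence was recorded after 30 min at room temperature.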

[18] = molecular target: Cellular tumor antigen p53 (Homo sapiens) (UniProt P04637); test: TOX21_p53_BLA_p5_ratio: Tox21 HCT-116 p53 Agonism Beta-lactamase Assay, Ratio, Phase 5 (AID 2283599)
Outline: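 HCT-116 p53-bla cells (4000/well) plated 5 h, dosed with compound (217-fold DMSO dilution) for 16 h at 37 C; CCF4-AM substrate 2 h at room temperature. Activity is the 460/530 nm emission ratio (405 nm excitation), fitted in gain-of-signal direction versus DMSO.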

[19] = Tanguay_ZF_120hpf_JAW_legacy: (Legacy) Oregon State University Tanguay Lab 120 Hour Post-fertilization zebrafish Assay for Jaw Malformation (AID 2283638)
Outline: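 Binary jaw-malformation call at 120 hpf by brightfield microscopy. Embryos (Tropical 5D strain, chorion removed at 4 hpf) were dosed statically at 6 hpf, one per well, at 28C with 0.64% DMSO. Embryos that died were not scored.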

Measured: outcome

Sequence of Cellular tumor antigen p53 (Homo sapiens) (P04637 whole entry, looked up): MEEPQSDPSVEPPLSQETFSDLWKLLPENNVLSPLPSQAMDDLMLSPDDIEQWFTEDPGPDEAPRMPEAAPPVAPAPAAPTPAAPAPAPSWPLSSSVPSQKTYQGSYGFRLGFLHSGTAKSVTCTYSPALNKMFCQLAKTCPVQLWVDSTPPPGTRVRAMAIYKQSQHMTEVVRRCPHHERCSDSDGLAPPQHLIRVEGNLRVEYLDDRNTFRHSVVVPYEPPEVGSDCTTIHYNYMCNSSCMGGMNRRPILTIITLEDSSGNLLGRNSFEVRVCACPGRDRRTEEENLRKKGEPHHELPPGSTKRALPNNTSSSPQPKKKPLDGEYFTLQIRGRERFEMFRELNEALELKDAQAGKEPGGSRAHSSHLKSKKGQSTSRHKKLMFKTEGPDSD

O=P(O)(O)CCCl
not listed: [15] | [16] | [17] | [18] | [19]
inactive: all other assays above

Clc1cccc(C(Cl)(Cl)Cl)n1
not listed: [3] | [6] | [13]
inactive: all other assays above

CS(=O)(=O)c1cc(C(F)(F)F)ccc1C(=O)c1cnoc1C1CC1
not listed: [3] | [4] | [6] | [13] | [14] | [16] | [18]
inactive: all other assays above

CCN(CC)c1nc(C)cc(OP(=S)(OC)OC)n1
not listed: [5] | [10] | [16] | [18]
inactive: all other assays above
